Results taken from PubChem BioAssay (Tox21).
Values joined by “and” are separate entries in the source; they are usually repeats but may differ in a detail not shown here. Equal entries are not always repeated. Some compounds were tested as several samples or in several runs, with calls that do not always agree. Active and inactive are the calls of the source. Unless noted, the call rests on the fitted dose curve; in most records, active means well fitted curve in the direction sought with a large enough effect in the repeat runs; inconclusive means weak or mixed curves; inactive means no such curve, though single readings can be large; an effect the other way counts as inactive or inconclusive.

Columns and labels:
[1] = qHTS assay to identify small molecule antagonists of the glucocorticoid receptor (GR) signaling pathway - cell viability counter screen (AID 720693); further: nearly all actives have a fitted effect of over 55% in size
[2] = qHTS assay for identifying genotoxic compounds that show differential cytotoxicity against isogenic chicken DT40 cell lines with known DNA damage response pathways - wild type cell line (AID 743012); further: nearly all actives have a fitted effect of over 60% in size; further: potency means the concentration at half of the fitted maximal effect
How it was run: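 Wild-type DT40 cells (300/well) exposed to compounds for 40 hours at 37 C/5% CO2. Viability read by CellTiter-Glo luminescence after 30 min at room temperature.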

[3] = qHTS assay for identifying genotoxic compounds that show differential cytotoxicity against isogenic chicken DT40 cell lines with known DNA damage response pathways - Rev3 mutant cell line (AID 743014); further: nearly all actives have a fitted effect of over 55% in size; further: potency means the concentration at half of the fitted maximal effect
[4] = qHTS assay for identifying genotoxic compounds that show differential cytotoxicity against isogenic chicken DT40 cell lines with known DNA damage response pathways - Rad54/Ku70 mutant cell line (AID 743015); further: nearly all actives have a fitted effect of over 60% in size; further: potency means the concentration at half of the fitted maximal effect
[5] = qHTS assay to identify small molecule antagonists of the androgen receptor (AR) signaling pathway - cell viability counter screen (AID 743033; further: nearly all actives have a fitted effect of over 45% in size; further: potency means the concentration at half of the fitted maximal effect)
[6] = qHTS assay to identify small molecule antagonists of the androgen receptor (AR) signaling pathway using the MDA cell line - cell viability counter screen (AID 743041; further: nearly all actives have a fitted effect of over 45% in size; further: potency means the concentration at half of the fitted maximal effect)
How it was run: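 MDA-kb2 AR-luc cells (MMTV-luciferase, AR/GR responsive) treated with compounds plus R1881 agonist for 16 h at 37C. CellTiter-Fluor added at 15.5 h; fluorescence read after 30 min in the same wells.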

[7] = qHTS assay to identify small molecule antagonists of the thyroid receptor (TR) signaling pathway - cell viability counter screen (AID 743064); further: nearly all actives have a fitted effect of over 50% in size; further: potency means the concentration at half of the fitted maximal effect
How it was run: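 Rat GH3 pituitary tumor cells stably expressing two TR response elements driving luciferase were plated, rested 4 h, then dosed with library compounds and T3 (1 nM final). After 23.5 h at 37 °C, CellTiter-Fluor was added for 30 min and fluorescence recorded.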

[8] = qHTS assay to identify small molecule antagonists of the thyroid receptor (TR) signaling pathway (AID 743065); further: nearly all actives have a fitted effect of over 55% in size; further: potency means the concentration at half of the fitted maximal effect
How it was run: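 GH3.TRE-Luc rat pituitary cells (two TREs driving luciferase) were dosed with compound, then stimulated with 1 nM T3 (final) for 23.5 h at 37 C. ONE-Glo luminescence was the read-out, with CellTiter-Fluor fluorescence as the cytotoxicity counter-screen.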

[9] = system: thyroid hormone receptor (rat, GH3 cells); assay: qHTS assay to identify small molecule agonists of the thyroid receptor (TR) signaling pathway (AID 743066; calls by dose curve; further: potency means the concentration at half of the fitted maximal effect)
[10] = qHTS assay to identify small molecule antagonists of the estrogen receptor alpha (ER-alpha) signaling pathway - cell viability counter screen (AID 743074; calls by dose curve;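 further: HEK293 cells carrying ER-alpha-UAS-bla reporter stimulated with 17beta-estradiol; nearly all actives have a fitted effect of over 45% in size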; further: potency means the concentration at half of the fitted maximal effect)
[11] = qHTS assay to identify small molecule antagonists of the estrogen receptor alpha (ER-alpha) signaling pathway using the BG1 cell line - cell viability counter screen (AID 743081);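 further: compound given together with 17beta-estradiol as the ER stimulus; nearly all actives have a fitted effect of over 45% in size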; further: potency means the concentration at half of the fitted maximal effect
[12] = target: Aromatase (Homo sapiens) (UniProt P11511); assay: qHTS assay to identify aromatase inhibitors (AID 743083); further: nearly all actives have a fitted effect of over 55% in size; further: potency means the concentration at half of the fitted maximal effect
Sequence of Aromatase (Homo sapiens) (P11511 whole entry, looked up): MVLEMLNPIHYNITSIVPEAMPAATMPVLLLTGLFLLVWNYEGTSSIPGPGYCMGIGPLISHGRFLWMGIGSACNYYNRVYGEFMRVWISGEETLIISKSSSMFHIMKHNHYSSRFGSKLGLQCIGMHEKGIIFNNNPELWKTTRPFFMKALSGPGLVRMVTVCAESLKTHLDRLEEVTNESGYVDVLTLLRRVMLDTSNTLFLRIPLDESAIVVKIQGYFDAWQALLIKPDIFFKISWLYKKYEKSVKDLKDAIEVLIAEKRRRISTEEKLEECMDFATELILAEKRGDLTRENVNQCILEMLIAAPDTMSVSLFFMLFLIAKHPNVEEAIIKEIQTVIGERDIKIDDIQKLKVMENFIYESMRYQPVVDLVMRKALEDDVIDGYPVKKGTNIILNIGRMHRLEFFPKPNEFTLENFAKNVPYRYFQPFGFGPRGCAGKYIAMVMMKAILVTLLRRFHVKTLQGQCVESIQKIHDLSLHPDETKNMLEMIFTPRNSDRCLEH

[13] = target: Estrogen receptor (Homo sapiens) (UniProt P03372); assay: qHTS assay to identify small molecule antagonists of the estrogen receptor alpha (ER-alpha) signaling pathway (AID 743069; active means well fitted curve in the direction sought with a large enough effect in the signal ratio in the repeat runs, not every such curve was filed as active; inconclusive means weak or mixed curves, or effect the other way; inactive means no such curve, though single readings can be large or run the other way; the % refers to the signal ratio; further: potency means the concentration at half of the fitted maximal effect)
Sequence of Estrogen receptor (Homo sapiens) (P03372 whole entry, looked up): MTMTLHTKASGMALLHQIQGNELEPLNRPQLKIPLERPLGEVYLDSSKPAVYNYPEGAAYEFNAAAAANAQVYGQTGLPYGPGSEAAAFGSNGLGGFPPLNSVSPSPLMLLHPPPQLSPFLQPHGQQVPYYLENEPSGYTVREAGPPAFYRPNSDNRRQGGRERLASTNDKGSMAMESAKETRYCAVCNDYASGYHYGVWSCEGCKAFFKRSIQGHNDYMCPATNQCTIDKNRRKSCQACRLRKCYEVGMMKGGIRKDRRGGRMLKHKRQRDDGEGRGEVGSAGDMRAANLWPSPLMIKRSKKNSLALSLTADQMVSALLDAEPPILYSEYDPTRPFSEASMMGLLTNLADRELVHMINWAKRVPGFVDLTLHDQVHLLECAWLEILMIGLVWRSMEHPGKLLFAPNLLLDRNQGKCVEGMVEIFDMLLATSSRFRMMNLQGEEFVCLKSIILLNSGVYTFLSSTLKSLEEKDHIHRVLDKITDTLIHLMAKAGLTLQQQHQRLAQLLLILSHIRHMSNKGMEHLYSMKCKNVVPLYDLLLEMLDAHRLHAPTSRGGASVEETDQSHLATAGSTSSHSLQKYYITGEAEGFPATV
How it was run: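 HEK293 ER-alpha-UAS-bla GripTite cells, held overnight in 2% charcoal-stripped FBS, 5,000 cells/well, preincubated 4 h, then compound plus 17beta-estradiol for 18 h at 37C. Beta-lactamase read by LiveBLAzer B/G FRET substrate, 2 h at room temperature.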

[14] = target: Estrogen receptor (Homo sapiens) (UniProt P03372); assay: qHTS assay to identify small molecule agonists of the estrogen receptor alpha (ER-alpha) signaling pathway (AID 743075; calls by dose curve; further: potency means the concentration at half of the fitted maximal effect)
[15] = target: Estrogen receptor (Homo sapiens) (UniProt P03372); assay: qHTS assay to identify small molecule agonists of the estrogen receptor alpha (ER-alpha) signaling pathway using the BG1 cell line (AID 743079); further: nearly all actives have a fitted effect of over 20% in size
[16] = qHTS assay to identify small molecule antagonists of the estrogen receptor alpha (ER-alpha) signaling pathway using the BG1 cell line (AID 743080; calls by dose curve;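 further: BG1 cells stimulated with 17beta-estradiol alongside compound; nearly all actives have a fitted effect of over 25% in size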; further: potency means the concentration at half of the fitted maximal effect)
How it was run: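 Quantitative HTS on the Tox21 10K library: BG1 cells with endogenous ER-alpha and ERE-luciferase reporter, 17beta-estradiol stimulation, 21.5 h compound exposure, luminescence endpoint with parallel fluorescence cytotoxicity counter-read.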

Measured: Potency

O=Cc1ccc(Cl)cc1Cl
inactive: [1] | [2] | [3] | [4] | [5] | [6] | [7] | [8] | [9] | [10] | [11] | [12]

O=C(O)CC(Cl)C(=O)O (configuration not stated)
inactive: [1] | [2] | [3] | [4] | [5] | [6] | [7] | [10] | [11] | [12]

N#Cc1ccc(Cl)cc1
inactive: [1] | [2] | [3] | [4] | [5] | [6] | [7] | [13] | [14] | [15] | [16] | [11] | [12]

O=C(O)C(F)(F)C(F)(F)C(F)(F)C(F)(F)C(F)(F)C(F)(F)C(F)(F)C(F)(F)C(F)(F)C(F)(F)F
inactive: [1] | [2] | [3] | [4] | [5] | [6] | [7] | [9] | [11] | [12]

CCOP(=S)(OCC)SCn1nnc2ccccc2c1=O
inactive: [1] | [9]
active: [2] 7.7 µM | [3] 7.7 µM | [4] 9.69 µM | [5] 24.5 µM | [6] 61.1 µM | [10] 49 µM | [14] 19.5 µM [inconclusive] | [12] 34.4 µM

CC1C(=O)C[C@]2(C(C)C)C[C@H]12 (some centres not stated)
inactive: [1] | [2] | [3] | [4] | [5] | [6] | [7] | [8] | [9] | [11] | [12]

CCn1cc[n+](C)c1
inactive: [1] | [2] | [3] | [4] | [5] | [6] | [7] | [10] | [11]
inactive and 49.2 µM (active): [9]

CCBr
inactive: [1] | [2] | [3] | [4] | [5] | [6] | [7] | [9] | [13] | [10] | [14] | [15] | [16] | [11] | [12]

Clc1cccc2ccccc12
inactive: [1] | [2] | [3] | [4] | [5] | [6] | [7] | [9] | [10] | [11] | [12]

O=[N+]([O-])c1ccc(F)c([N+](=O)[O-])c1
active: [6] 55 µM | [11] 18.8 µM and 49 µM
inactive: [1] | [2] | [3] | [4] | [5] | [7] | [9] | [10] | [14] | [12]

CCOP(=O)(OCC)O/C(=C/Cl)c1ccc(Cl)cc1Cl
active: [2] 11.9 µM and 15.4 µM | [3] 23.7 µM and 27.3 µM | [4] 23.7 µM and 27.3 µM | [8] 29.8 µM and 61.1 µM | [13] 21.9 µM [inconclusive] | [16] 54.5 µM | [12] 27.3 µM
inactive: [1] | [5] | [6] | [9] | [10] | [14] | [15] | [11]

O=C1CN=C(c2ccccc2)c2cc(Cl)ccc2N1CC1CC1
active: [2] 18.8 µM | [3] 29.8 µM and 64.2 µM | [4] 26.6 µM | [8] 21.1 µM and 51 µM
inactive: [1] | [5] | [6] | [7] | [9] | [10] | [11] | [12]

CCOC(=O)CBr
inactive: [1] | [2] | [3] | [4] | [5] | [6] | [8] | [9] | [10] | [11] | [12]

C=C(C#N)CCC#N
inactive: [1] | [2] | [3] | [4] | [5] | [6] | [7] | [9] | [13] | [10] | [14] | [15] | [16] | [11] | [12]

C=CC(=O)OCC(C)O (configuration not stated)
inactive: [1] | [2] | [3] | [4] | [5] | [6] | [7] | [9] | [13] | [15] | [16] | [11]

CCCCN=C=O
inactive: [1] | [2] | [3] | [4] | [5] | [6] | [7] | [8] | [9] | [11] | [12]

NC(=O)CI
inactive: [1] | [2] | [3] | [5] | [6] | [7] | [8] | [9] | [13] | [10] | [14] | [15] | [16] | [11] | [12]

O=C(Nc1ccccc1)Nc1cnns1
active: [2] 54.4 µM | [3] 54.4 µM | [4] 30.6 µM | [8] 61.1 µM | [16] 68.5 µM
inactive: [1] | [7] | [9] | [10] | [14] | [11]

O=C(N[C@H](c1ccccc1)[C@@H]1CN2CCC1CC2)c1c(Cl)ccc(C(F)(F)F)c1Cl
inactive: [1] | [5] | [10]
active: [2] 22 µM | [3] 39.2 µM | [4] 24.7 µM | [7] 15.6 µM | [8] 39.2 µM

C=CC(C)=O
inactive: [1] | [2] | [3] | [4] | [5] | [7] | [13] | [10] | [14] | [15] | [16] | [11] | [12]
